The nature of test [1]: NCI Yeast Anticancer Drug Screen. Data for the rad50 strain (AID 155).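 Note: 0% = growth of vehicle-only cultures of the same strain.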 The following applies: S. cerevisiae rad50 strain growth inhibition, active compounds read high. In a few lines: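 Relative growth inhibition (compound vs vehicle) was measured in yeast with a defined repair-gene alteration.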
Test [2] is described as follows: NCI Yeast Anticancer Drug Screen. Data for the mec2-1 strain (AID 157). The following applies: S. cerevisiae mec2-1 strain, active compounds read high. The method in brief: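 Growth inhibition is read against vehicle-treated controls after compound exposure of the mec2-1 yeast strain, which is defective in DNA damage repair or cell cycle control.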
Test [3] is described as follows: NCI Yeast Anticancer Drug Screen. Data for the sgs1 mgt1 strain (AID 161).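 Note: 0% = growth of cultures given vehicle only.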 The following applies: S. cerevisiae sgs1 mgt1 strain, active compounds read high. In a few lines: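 Percent growth inhibition was derived by comparing compound-exposed mutant yeast with vehicle-exposed cultures. The strain carries alterations in DNA damage repair.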
Test [4] is described as follows: NCI Yeast Anticancer Drug Screen. Data for the cln2 rad14 strain (AID 165).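 Note: 0% = growth equal to vehicle treated cultures.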 The following applies: S. cerevisiae cln2 rad14 strain, active compounds read high. In a few lines: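 Growth inhibition, relative to vehicle-treated controls, is the read-out. The test organism is a yeast strain with defined genetic alterations, cln2 rad14.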
Test [5] in a line: NCI Yeast Anticancer Drug Screen. Data for the bub3 strain (AID 167). The following applies: S. cerevisiae bub3 mutant strain, active compounds read high. The method in brief: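 Screening used yeast with an engineered genetic alteration affecting cell cycle control. Compound-exposed cultures were compared with vehicle cultures, and reduced growth was taken as inhibition.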
Test [6] can be described thus: NCI Yeast Anticancer Drug Screen. Data for the mlh1 rad18 strain (AID 175). The following applies: S. cerevisiae mlh1 rad18 strain growth inhibition, active compounds read high. In a few lines:
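Cells of a genetically altered yeast strain, deficient in DNA damage repair, were treated with compound. Their growth was then compared with that of vehicle-treated cultures to give inhibition.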

The mark [7] stands for this setting: at 5.0 µM (retest, dose inferred, filed as 0.5).
The mark [8] stands for this setting: at 50.0 µM (retest, dose inferred, filed as 5.0).

This is part of a sample that, as a whole, favours compounds with a hit. Of some 79,000 tested, about 15% had one in any assay. Unmarked numbers belong to inactive results. Calls of active or inactive are those of the source. Cut-off read from the data, not from the text of the source: active = growth inhibition above about 70%; inactive = the rest.

With `O=C(CCl)OCc1ccccc1`, the growth inhibition is 1% in test [1] (setting [7]); 14% in test [1] (setting [8]); 34.1% in test [1] (at 50.0 µM); 3% in test [2] (setting [7]); 21% in test [2] (setting [8]); 30.7% in test [2] (at 50.0 µM). The growth inhibition in test [3] (setting [7]) is 0%; in test [3] (setting [8]), 18%; in test [3] (at 50.0 µM) it was 10.3%; in test [4] (setting [7]), 5%; in test [4] (setting [8]) it was 10%; in test [4] (at 50.0 µM) it was -21.9%. For the same molecule, the growth inhibition in test [5] (setting [7]) was -3%; in test [5] (setting [8]), 5%; in test [5] (at 50.0 µM), 5.4%; in test [6] (setting [7]), 5%; in test [6] (setting [8]), 20%; in test [6] (at 50.0 µM) it was 55%.

As to `O=NNc1c[nH]c(=O)[nH]c1=O`, the growth inhibition in test [1] (setting [7]) was 1%; in test [1] (setting [8]) it was 69%; in test [1] (at 50.0 µM), 72.6% (active); in test [2] (setting [7]), 0%; in test [2] (setting [8]) it was 14%; in test [2] (at 50.0 µM), 5.85%. For the same molecule, the growth inhibition in test [3] (setting [7]) was -1%; in test [3] (setting [8]), 29%; in test [3] (at 50.0 µM), 17.1%; in test [4] (setting [7]), -5%; in test [4] (setting [8]) it was 12%; in test [4] (at 50.0 µM) it was 4.3%. The growth inhibition in test [5] (setting [7]) is -1%; in test [5] (setting [8]), -12%; in test [5] (at 50.0 µM), 0.3%; in test [6] (setting [7]) it was 3%; in test [6] (setting [8]), 39%; in test [6] (at 50.0 µM) it was 21.1%.

Regarding `CN(C=O)C(=S)[S][Sb]([S]C(=S)N(C)C=O)[S]c1nc2ccc(N=Nc3ccc(NS(=O)(=O)c4ccc(NC(=O)C(N5CC5)(N5CC5)N5CC5)cc4)cc3)cc2s1`, the growth inhibition was 4% in test [1] (setting [7]); 6% in test [1] (setting [8]); 99.2% (active) in test [1] (at 50.0 µM); 0% in test [2] (setting [7]); -5% in test [2] (setting [8]); 99.3% (active) in test [2] (at 50.0 µM). The growth inhibition in test [3] (setting [7]) was -1%; in test [3] (setting [8]) it was 20%; in test [3] (at 50.0 µM), 99.5% (active); in test [4] (setting [7]), 4%; in test [4] (setting [8]), 3%; in test [4] (at 50.0 µM), 98.7% (active). In addition, the growth inhibition was 2% in test [5] (setting [7]); 8% in test [5] (setting [8]); 99.2% (active) in test [5] (at 50.0 µM); 0% in test [6] (setting [7]); 4% in test [6] (setting [8]); 99.2% (active) in test [6] (at 50.0 µM).

Consider `O=[N+]([O-])c1ccc(C2C3CC4C(OOC42)C3I)cc1` (stereo not given), for which the growth inhibition in test [1] (setting [7]) was 0%; in test [1] (setting [8]) it was 20%; in test [1] (at 50.0 µM), 23.5%; in test [2] (setting [7]) it was 0%; in test [2] (setting [8]), 9%; in test [2] (at 50.0 µM) it was 18.1%. Besides, the growth inhibition in test [3] (setting [7]) was -4%; in test [3] (setting [8]), 12%; in test [3] (at 50.0 µM), 32.8%; in test [4] (setting [7]), -1%; in test [4] (setting [8]) it was -7%; in test [4] (at 50.0 µM) it was -27.4%. The growth inhibition in test [5] (setting [7]) was 28%; in test [5] (setting [8]), 98% (active); in test [5] (at 50.0 µM) it was 97.2% (active); in test [6] (setting [7]), 0%; in test [6] (setting [8]), 27%; in test [6] (at 50.0 µM) it was 31.4%.

As for `C=C1C(=O)O[C@@H]2C[C@@H](C)[C@@H]3C=CC(=O)[C@@]3(C)[C@@H](O)[C@H]12`, the growth inhibition in test [1] (setting [7]) is 16%; in test [1] (setting [8]), 16%; in test [1] (at 50.0 µM), 9.25%; in test [2] (setting [7]), 2%; in test [2] (setting [8]), 19%; in test [2] (at 50.0 µM) it was 17.4%. Moreover, the growth inhibition in test [3] (setting [7]) is 3%; in test [3] (setting [8]) it was 31%; in test [3] (at 50.0 µM) it was 27.5%; in test [4] (setting [7]), 11%; in test [4] (setting [8]), 14%; in test [4] (at 50.0 µM), 22.1%. For the same molecule, the growth inhibition is -18% in test [5] (setting [7]); 3% in test [5] (setting [8]); 22.9% in test [5] (at 50.0 µM); 11% in test [6] (setting [7]); 27% in test [6] (setting [8]); 32.2% in test [6] (at 50.0 µM).

Regarding `C[CH2][Sn]([Cl])([CH2]C)[CH2]C`, the growth inhibition in test [1] (setting [7]) is 7%; in test [1] (setting [8]), 87% (active); in test [1] (at 50.0 µM) it was 98.3% (active); in test [2] (setting [7]) it was 0%; in test [2] (setting [8]), 84% (active); in test [2] (at 50.0 µM) it was 98.1% (active). The growth inhibition is 0% in test [3] (setting [7]); 91% (active) in test [3] (setting [8]); 97.3% (active) in test [3] (at 50.0 µM); -6% in test [4] (setting [7]); 60% in test [4] (setting [8]); 80.8% (active) in test [4] (at 50.0 µM). Further, the growth inhibition was -18% in test [5] (setting [7]); 83% (active) in test [5] (setting [8]); 98.2% (active) in test [5] (at 50.0 µM); 2% in test [6] (setting [7]); 92% (active) in test [6] (setting [8]); 98.2% (active) in test [6] (at 50.0 µM).

For `CNP1(=O)OC(c2ccccc2)=CCN1CCCl` (stereo not given), the growth inhibition in test [1] (setting [7]) was 3%; in test [1] (setting [8]), -1%; in test [1] (at 50.0 µM), 76.3% (active); in test [2] (setting [7]), -2%; in test [2] (setting [8]), 10%; in test [2] (at 50.0 µM), 47.6%. Also, the growth inhibition in test [3] (setting [7]) is 5%; in test [3] (setting [8]) it was -1%; in test [3] (at 50.0 µM) it was 58.8%; in test [4] (setting [7]), 0%; in test [4] (setting [8]), 6%; in test [4] (at 50.0 µM), -30.3%. Further, the growth inhibition is 0% in test [5] (setting [7]); -2% in test [5] (setting [8]); 23.9% in test [5] (at 50.0 µM); 0% in test [6] (setting [7]); 5% in test [6] (setting [8]); 71.2% (active) in test [6] (at 50.0 µM).

Regarding `CC(C)[CH2][Sn](=[O])[c]1ccccc1`, the growth inhibition is 8% in test [1] (setting [7]); 18% in test [1] (setting [8]); 99.3% (active) in test [1] (at 50.0 µM); 5% in test [2] (setting [7]); 11% in test [2] (setting [8]); 99.6% (active) in test [2] (at 50.0 µM). Also, the growth inhibition in test [3] (setting [7]) was 5%; in test [3] (setting [8]) it was 14%; in test [3] (at 50.0 µM) it was 99.5% (active); in test [4] (setting [7]), 2%; in test [4] (setting [8]) it was 10%; in test [4] (at 50.0 µM), 94.8% (active). For the same molecule, the growth inhibition in test [5] (setting [7]) was 8%; in test [5] (setting [8]) it was 10%; in test [5] (at 50.0 µM), 99.5% (active); in test [6] (setting [7]), 5%; in test [6] (setting [8]), 22%; in test [6] (at 50.0 µM) it was 99.2% (active).

Consider `CC(C)c1ccc(C(c2c(O)c3ccccc3oc2=O)c2c(O)c3ccccc3oc2=O)cc1`, for which the growth inhibition is 3% in test [1] (setting [7]); 91% (active) in test [1] (setting [8]); 98.5% (active) in test [1] (at 50.0 µM); -5% in test [2] (setting [7]); 95% (active) in test [2] (setting [8]); 97.9% (active) in test [2] (at 50.0 µM). Further, the growth inhibition in test [3] (setting [7]) was -10%; in test [3] (setting [8]), 95% (active); in test [3] (at 50.0 µM), 98.7% (active); in test [4] (setting [7]) it was -4%; in test [4] (setting [8]), 98% (active); in test [4] (at 50.0 µM), 99.3% (active). Moreover, the growth inhibition was -9% in test [5] (setting [7]); 92% (active) in test [5] (setting [8]); 98.6% (active) in test [5] (at 50.0 µM); -11% in test [6] (setting [7]); 97% (active) in test [6] (setting [8]); 98.4% (active) in test [6] (at 50.0 µM).

On to `C/C(=N\Nc1ccccc1)C(CN(C)C)C(c1ccccc1)c1c(O)c2ccccc2oc1=O` (stereo not given), for which the growth inhibition in test [1] (setting [7]) is 24%; in test [1] (setting [8]) it was 24%; in test [1] (at 50.0 µM) it was 88.2% (active); in test [2] (setting [7]), 14%; in test [2] (setting [8]), 14%; in test [2] (at 50.0 µM) it was 86.2% (active). For the same molecule, the growth inhibition in test [3] (setting [7]) is 16%; in test [3] (setting [8]), 16%; in test [3] (at 50.0 µM), 87.8% (active); in test [4] (setting [7]), 5%; in test [4] (setting [8]) it was 5%; in test [4] (at 50.0 µM), 86% (active). Further, the growth inhibition is 10% in test [5] (setting [7]); 10% in test [5] (setting [8]); 83.6% (active) in test [5] (at 50.0 µM); 12% in test [6] (setting [7]); 12% in test [6] (setting [8]); 86.5% (active) in test [6] (at 50.0 µM).

The values are drawn from PubChem BioAssay (NCI).
